About 5,400 (1.8%) of roughly 300,000 compounds were called active. A call without a number means that no potency is given here. Inconclusive results (about 28%) are left out. Calls follow the shape of the full dose curve; tested in HEK293 cells. Many of the other results were omitted from the sample, so actives are more common in it than they were.
Test: qHTS for inhibitors of binding or entry into cells for Marburg Virus
Conditions: Marburg virus pseudotyped entry inhibition, cell reporter; series mostly up to 37.8 µM
Potency is read from the fitted curve at half-maximal effect.

Row | Structure (SMILES) | Potency
1 | COCCOC(=O)C1=C(C)OC(N)=C(C#N)[C@H]1c1ccco1 | inactive
2 | O=C(CN(CC1CCCO1)C(=O)CNS(=O)(=O)c1ccc(Cl)cc1)NCc1ccccc1 (stereo not drawn) | inactive
3 | Cc1cc(OCC(=O)NCC(O)c2ccccc2)c2c(C)c(C)c(=O)oc2c1 (stereo not drawn) | inactive
4 | C=CCn1c(=O)n(C)c2c(=O)n(C)c(=O)n(C)c21 | inactive
5 | CCC(=O)Nc1cccc(NC(=O)CSc2nnc(-c3ccc(NS(C)(=O)=O)cc3)n2C)c1 | inactive
6 | Cc1ccc(-c2cn3cc(C)ccc3n2)cc1 | 0.316 µM (active)
7 | Cc1ccc(C(c2nnnn2C(C)(C)C)N2CCc3ccccc3C2)cc1 (stereo not drawn) | inactive
8 | Cc1c(C(=O)N2CCOCC2)[nH]c2ccc(OCc3ccccc3)cc12 | inactive
9 | NC(=S)NN=C1CCCC(C(F)(F)F)C1 (stereo not drawn) | inactive
10 | OC1CCCN(c2ncnc3c2nnn3Cc2c(F)cccc2Cl)C1 (stereo not drawn) | 10 µM (active)
11 | COc1c(O)ccc2c1-c1c3c(cc4c1C(C2)N(C)CC4)OCO3 (stereo not drawn) | inactive
12 | O=C(N/N=C/c1ccoc1)c1ccc(Cl)cc1Cl | inactive
13 | O=C(Nc1nc(-c2ccc3c(c2)OCO3)cs1)c1ccncc1 | 7.94 µM (active)
14 | CCn1c(SCC(=O)Nc2ccc(Br)cc2)nc2sc3c(c2c1=O)CCN(C)C3 | inactive
15 | CCOc1ccc(CC(=O)NCCS(=O)(=O)N2CCN(c3ccccc3)CC2)cc1 | inactive
16 | Cc1cc(C)nc(-n2nc(C)cc2NC(=O)c2ccc(Br)o2)n1 | inactive
17 | O=C(Nc1ccc(-n2cccn2)cc1)C1CCN(Cc2ccsc2)CC1 | inactive
18 | CCn1c(=O)c2cc(C(=O)NCCc3ccc(Cl)cc3)sc2c2ccccc21 | inactive
19 | CC(=O)OC[C@H]1O[C@H](CCO/N=C(\C)CCN2CCCCc3nc(C)c(C)cc32)C=C[C@@H]1OC(C)=O | inactive
20 | CCc1ccccc1N(CC(=O)NCC1CCCO1)C(=O)CCC(=O)Nc1nccs1 (stereo not drawn) | inactive
21 | Cc1cc(C)cc(NC(=O)CCN2C(=O)c3ccccc3C2=O)c1 | inactive
22 | Cc1ccc2c(c1)N(CC(=O)NCC1CCCO1)C(=O)CO2 (stereo not drawn) | inactive
23 | O=C(CN(Cc1ccccc1)C(=O)CCC(=O)Nc1ccccn1)NCCc1ccccc1 | inactive

Row | Structure (SMILES) | Potency
24 | CCOc1ccc(NC(=O)C(C)N2C(=O)c3ccccc3C2=O)cc1 (stereo not drawn) | inactive
25 | COc1ccc(C(O)(C2CCCCC2)C(CN2CCCC2)c2ccccc2)cc1 (stereo not drawn) | 8.91 µM (active)
26 | Cc1ccc(C)c(N2CCN(C(=O)CCc3nc(-c4cccc(C(F)(F)F)c4)no3)CC2)c1 | inactive
27 | COC(=O)C1CCCCN1C(=O)c1ccc(OC2CCN(C(C)=O)CC2)c(OC)c1 (stereo not drawn) | inactive
28 | COc1cccc(NC(=O)CN(C)S(=O)(=O)c2ccc(C)cc2)c1 | inactive
29 | Cc1ccc(CS(=O)Cc2ccc(C(=O)N3CCOCC3)o2)cc1 (stereo not drawn) | inactive
30 | CC12CCC(=O)N1C(C(=O)NCCN1C(=O)S/C(=C\c3ccccc3F)C1=O)CS2 (stereo not drawn) | inactive
31 | Cc1ccccc1-n1cc(CNC(=O)C2CCC(=O)N(C3CC3)C2)cn1 (stereo not drawn) | inactive
32 | Cc1cc(N2CCN(S(=O)(=O)c3ccc(C)c(C)c3)CC2)c2ccccc2n1 | 16.4 µM (active)
33 | CCc1ccc(CNC(=O)c2cc3c(=O)n(CC)c4ccccc4c3s2)cc1 | inactive
34 | Cc1c(Cl)c([N+](=O)[O-])nn1CC(=O)NCCCN1CCOCC1 | inactive
35 | Cn1c(COc2ccccc2C(C)(C)C)nc2ccccc21 | inactive
36 | Cc1ccc(-c2noc(CCC(N)=O)n2)cc1 | inactive
37 | CCOC(=O)C1CCCN(CCSc2ccc(C)cc2)C1 (stereo not drawn) | inactive
38 | CC(=O)c1cc2c(cc1NC(=O)Cn1nc(-c3ccc(F)cc3)ccc1=O)OCO2 | 10 µM (active)
39 | O=C(Nc1cccc(S(=O)(=O)N2CCOCC2)c1)C12CC3CC(CC(C3)C1)C2 | inactive
40 | CCCOC(=O)CSC1=C(C#N)[C@H](c2ccccc2OCC)[C@H](C#N)C(=O)N1 | inactive
41 | O=S(=O)(Nc1ccccc1)c1ccc(NS(=O)(=O)c2cccs2)cc1 | inactive
42 | CCOc1ccc(CCNC(=O)COC(=O)C2CCN(S(=O)(=O)c3ccccc3)CC2)cc1OCC | inactive
43 | N=c1c2c(-c3ccccc3)c(-c3ccccc3)n(Cc3ccccc3)c2ncn1CCCO | 5.8 µM (active)
44 | O=[N+]([O-])c1ccc(NS(=O)(=O)c2ccccc2)c(Cl)c1 | 11.2 µM (active)
45 | O=C(CCNS(=O)(=O)c1ccccc1)Nc1ccc(Cl)cc1C(=O)c1ccccc1 | 8.91 µM (active)
46 | CCNc1nc(NCC)nc(N/N=C/c2ccc(O)c(OC)c2)n1 | inactive

Row | Structure (SMILES) | Potency
47 | N#CCCN(C(=O)COC(=O)c1ccc2c(c1)OCCO2)c1ccccc1 | inactive
48 | COc1cc2[nH]c(O)c(C=O)c2cc1OC | inactive
49 | CCOc1ccc(C(C)=O)cc1COC(=O)CNC(=O)c1cccs1 | inactive
50 | CCN(CC)CCCC(C)Nc1ccnc2cc(Cl)ccc12 (stereo not drawn) | 5.62 µM (active)
51 | CC(=O)C1=C(C)NC(C)=C(C(C)=O)C1c1cn(-c2ccccc2)nc1-c1cccs1 | inactive
52 | Cc1noc(/C=C/N(C)C)c1S(=O)(=O)N1CCCC(C(=O)Nc2cccc(F)c2)C1 (stereo not drawn) | inactive
53 | CCOc1ccc(-n2c(O)c(/C=N/Nc3nnc(C)c(=O)[nH]3)c3ccccc3c2=O)cc1 | inactive
54 | Cc1ccc(-c2cn3cc([N+](=O)[O-])ccc3n2)cc1 | 3.66 µM (active)
55 | O=C(NNc1ccccc1Cl)C(O)(c1cccc(C(F)(F)F)c1)c1cccc(C(F)(F)F)c1 | 18.4 µM (active)
56 | O=C(Nc1ccc(S(=O)(=O)NCC2CCCO2)cc1)c1ccc(F)cc1 (stereo not drawn) | inactive
57 | O=C(Nc1ccccc1)c1ccc(NC(=O)c2cccs2)cc1 | inactive
58 | C/C(=C\C(=O)c1ccc(Br)cc1)N1CCCCC1 | inactive
59 | CCOC(=O)N(Cc1ccccc1)C1CC1 | inactive
60 | COc1cccc(/C=N\NC(=O)C2=NNC(=O)C2C)c1O (stereo not drawn) | inactive
61 | NS(=O)(=O)c1ccc(NC(=O)COC(=O)c2c3c(nc4ccccc24)/C(=C\c2ccc4c(c2)OCO4)CCC3)cc1 | 11.6 µM (active)
62 | Oc1ccc2ccccc2c1N=Nc1nccs1 | 3.55 µM (active)
63 | Cc1ccc(C)c(NC(=O)C(c2ccccc2)N2CCN(CC(=O)NC3CC3)CC2)c1 (stereo not drawn) | inactive
64 | CN1CCN(C(=O)c2cnn(-c3ccccc3)c2NC(=O)c2ccc([N+](=O)[O-])cc2)CC1 | inactive
65 | O=C(CNC(=O)C1COc2ccccc2O1)N/N=C/c1cc(Br)c(O)c(Br)c1 (stereo not drawn) | inactive
66 | CC(=O)NCCC(=O)Nc1nc(-c2ccc3c(c2)OCCO3)cs1 | inactive
67 | CCOC(=O)C1=C(C)NC(=O)NC1c1ccccc1 (stereo not drawn) | inactive
68 | CCN(CC)c1ccc(/C=N/Nc2nc(C)cc(=O)[nH]2)cc1 | inactive

Source: PubChem BioAssay AID540276 (National Center for Advancing Translational Sciences (NCATS), 2011)
